Experimental data: PubChem BioAssay AID623926 (Vanderbilt Specialized Chemistry Center, 2012)
The source made the active and inactive calls.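 The calls were made as follows: active = compound whose M3 calcium response shifts with concentration, judged dose-dependent by the depositor; inactive = the rest, no dose-dependent response.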

Each compound was assayed against Muscarinic acetylcholine receptor M3 (Homo sapiens) (UniProt P20309) (assay: potentiation of ACh response at hM3 – CHO cells, calcium flux, selectivity assay for M4 PAM optimization, SAR follow-up (AID 623926)). Conditions: Fluo-4 calcium flux; outcome: ACh EC20; ACh EC20, at 30 µM (top of the series).

outcome, inactive:
Cc1nc2sc(C(=O)NCc3ccccc3)c(N)c2c(C)c1Cl, Cc1nc2sc(C(=O)NCc3nccs3)c(N)c2c(C)c1Cl, Cc1nc2sc(C(=O)NCc3ccncc3)c(N)c2c(C)c1Cl, COc1ccc(C)c2sc(NC(=O)c3ccncc3)nc12, Cc1nc2sc(C(=O)NC3CC3)c(N)c2c(C)c1Cl, Cc1nc2sc(C(=O)NCc3ccncn3)c(N)c2c(C)c1Cl, Cc1nc2sc(C(=O)NCCc3ccncc3)c(N)c2c(C)c1Cl, Cc1nc2sc(C(=O)NCc3ccc4c(c3)OCO4)c(N)c2c(C)c1Cl, Cc1nc2sc(C(=O)NCc3cccnc3)c(N)c2c(C)c1Cl, Cc1nc2sc(C(=O)NCc3cccc(F)c3F)c(N)c2c(C)c1Cl
